Laboratory results: PubChem BioAssay (NCI)
This is part of a sample that, as a whole, favours compounds with a hit. Of some 79,000 tested, about 15% had one in any assay. A number with no mark means an inactive call. Activity calls are given as the source filed them. Rule as the data show it: active = growth inhibition above about 70%; inactive = the rest.

Assay: NCI Yeast Anticancer Drug Screen. Data for the sgs1 mgt1 strain (AID 161);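 also: 0% = growth of cultures given vehicle only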
Conditions: S. cerevisiae sgs1 mgt1 strain, at 50.0 µM, hits give high values
How it was run: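 Inhibition of yeast growth, normalised to vehicle-treated controls, is reported for a strain bearing genetic alterations in DNA damage repair.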

**Q.** With Cc1ccc(-n2c(CSc3ccc(Cl)cc3)nnc2SCc2nc3ccccc3[nH]2)cc1 as the compound, how does the growth inhibition read?
**A.** 42.7%

**Q.** For CC(=O)Nc1cccc(C(=O)O)c1, which growth inhibition is on record?
**A.** 5.75%

**Q.** With COc1ccc2c(c1)CCCN2CCCCCCCCCN1CCCCC1 as the compound, how does the growth inhibition read?
**A.** 82.8% (active)

**Q.** For CN(C)C(=O)/N=c1\ss/c(=N\C(=S)N(C)C)n1-c1ccccc1, which growth inhibition is on record?
**A.** 72% (active)

**Q.** With Clc1ccc(-c2nnc(-c3ccccn3)o2)c(Cl)c1 as the compound, how does the growth inhibition read?
**A.** 99.2% (active)

**Q.** For CC(O)CC(O)CC1CCCO1 (centres undefined), which growth inhibition is on record?
**A.** 25.2%

**Q.** For CC[C@]1(O)C[C@H]2[C@@H]3CCc4cc(OC)ccc4[C@H]3CC[C@]2(C)[C@H]1O, which growth inhibition is on record?
**A.** 49.9%

**Q.** For CCCCCCCCCCCCCCCCCCOS(=O)(=O)O (tested in a mixture with another compound), which growth inhibition is on record?
**A.** 68.7%

**Q.** Which growth inhibition does the source give for C/C(=N\NC(=S)N1CCCC1)c1nc2ncccc2[nH]1 here?
**A.** 83.2% (active)

**Q.** For CC(C)(C)C1=NN=C2c3ccccc3C(=O)C21 (centres undefined), which growth inhibition is on record?
**A.** 53.2%

**Q.** With O=C(O)c1ccc(N=CC2CO2)cc1 (centres undefined) as the compound, how does the growth inhibition read?
**A.** 7.05%

**Q.** Which growth inhibition does the source give for CCC1(C)C(C#N)(C#N)C1(C#N)C#N here?
**A.** 97.8% (active)

**Q.** For COc1ccc(N(C)Sc2ccccc2)cc1, which growth inhibition is on record?
**A.** 67.1%

**Q.** For C/C(CCn1[nH]c(=O)ccc1=O)=N\NS(=O)(=O)c1ccc(C)cc1, which growth inhibition is on record?
**A.** 12.6%

**Q.** Which growth inhibition does the source give for CCC[n+]1ccc(/C=N\NC(N)=S)c2ccccc21 here?
**A.** 6.2%

**Q.** With O=S1CCS(=O)C1c1ccccc1 (centres undefined) as the compound, how does the growth inhibition read?
**A.** 54%

**Q.** Which growth inhibition does the source give for NC(=O)c1c(Cl)nc2n1CCS2 here?
**A.** -1.3%

**Q.** For CC(C)S(=O)(=O)ON1C(=O)c2ccc(N(C)C)cc2C1=O, which growth inhibition is on record?
**A.** 61.3%

**Q.** With C=Cc1cc(=O)oc2cc(OC)ccc12 as the compound, how does the growth inhibition read?
**A.** 61.2%

**Q.** Which growth inhibition does the source give for O=[N+]([O-])c1cc(Cl)cc2c1nc(NCCO)c1ccccc12 here?
**A.** 79.7% (active)

**Q.** For c1ccc2nc3ccccc3nc2c1, which growth inhibition is on record?
**A.** 28.4%

**Q.** Which growth inhibition does the source give for Cc1cc(O)ccc1SC#N here?
**A.** 79.9% (active)

**Q.** Which growth inhibition does the source give for CC1=C(C(=O)NCc2ccccc2)C(c2ccccc2O)C(C(=O)NCc2ccccc2)=C(C)N1 here?
**A.** 79.7% (active)

**Q.** For Cc1occc1C(=S)Nc1ccc(Cl)c(COC(C)(C)C)c1, which growth inhibition is on record?
**A.** 85.7% (active)

**Q.** Which growth inhibition does the source give for CCN(CC)CCOc1c(I)cc(I)cc1I here?
**A.** 96.5% (active)

**Q.** Which growth inhibition does the source give for CCc1c(C(=O)OC)c(C(=O)OC)c(-c2ccccc2)n1CCn1c(CC)c(C(=O)OC)c(C(=O)OC)c1-c1ccccc1 here?
**A.** 28.6%

**Q.** Which growth inhibition does the source give for O=C1/C(=C/c2ccc(Cl)cc2)CSC/C1=C\c1ccc(Cl)cc1 here?
**A.** 9.35%

**Q.** For COc1ccc(C2COc3cc(O)c(O)cc3C2)cc1OC (centres undefined), which growth inhibition is on record?
**A.** 43.3%

**Q.** Which growth inhibition does the source give for O=C1c2ccccc2C(=O)c2c1cc(O)c(O)c2O here?
**A.** 81.5% (active)

**Q.** With COc1cc[c]([Sn]([O][Sn]([Cl])([c]2ccc(OC)cc2)[c]2ccc(OC)cc2)[c]2ccc(OC)cc2)cc1 as the compound, how does the growth inhibition read?
**A.** 69.8%

**Q.** For O=C(N/C(=C\c1ccc(/C=C(\NC(=O)c2ccccc2)c2nc3ccccc3s2)cc1)c1nc2ccccc2s1)c1ccccc1, which growth inhibition is on record?
**A.** 85.6% (active)

**Q.** For Cn1c(=O)cc[nH]c1=O, which growth inhibition is on record?
**A.** 5.45%

**Q.** Which growth inhibition does the source give for CCOC(=O)C1=C(c2ccccc2)SC(c2ccccc2)N(C(C)C)C1=O (centres undefined) here?
**A.** 94.5% (active)

**Q.** Which growth inhibition does the source give for S=C1NC2=C(CSC/C2=C\c2cccc(Br)c2)C(c2cccc(Br)c2)N1 (centres undefined) here?
**A.** 95.7% (active)

**Q.** For c1ccc2[nH]c(CN(CCN(Cc3nc4ccccc4[nH]3)Cc3nc4ccccc4[nH]3)Cc3nc4ccccc4[nH]3)nc2c1, which growth inhibition is on record?
**A.** 91% (active)

**Q.** For O=[N+]([O-])c1ccc(NC(=S)N/N=C(\c2ccccc2)c2ccccn2)cc1, which growth inhibition is on record?
**A.** 79.5% (active)

**Q.** With O=C(NCCl)Nc1ccccc1 as the compound, how does the growth inhibition read?
**A.** 67.9%

**Q.** For O=Cc1[nH]c(=S)[nH]c(=O)c1CCCc1ccccc1, which growth inhibition is on record?
**A.** 98.5% (active)

**Q.** With CCCC/C=C(/CCCCOCOCCOC)[Si](C)(C)C as the compound, how does the growth inhibition read?
**A.** 15.9%
